This note sets out measurements from PubChem BioAssay AID463176 (Southern Research Specialized Biocontainment Screening …, 2010).

Molecules are shown by their SMILES. Active and inactive are the calls of the source.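 Rule for the calls: active = inhibition above 30% at one or more tested concentrations in the dose response; inactive = inhibition below 30% at every tested concentration.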

This assay is described as follows: PhoP regulon inhibitors in S. Typhimurium, late-stage follow-up, synthesized compounds, set 5 (AID 463176). The conditions noted are these: S. Typhimurium PhoP-promoter GFP reporter, fluorescence, 4 h; series mostly up to 150 µM; inhibition: at the top concentration.
As a reminder, the inhibition is the change of the read-out against control, counted positive when it falls. Take `Cc1ccc(C2Sc3ccccc3N=C3c4ccccc4CC32)cc1` (stereo unspecified): the “inhibition” value is -35.8% (inactive). Under `Clc1ccc(C2Sc3ccccc3N=C3c4ccccc4CC32)cc1` (stereo unspecified) stands -7.91% (inactive).

For the compound `O=C1C2=C(Nc3ccccc3SC2c2cccc(Br)c2)c2ccccc21` (stereo unspecified), the “inhibition” value is 13.8% (inactive). As to `COc1cccc(NC(=O)N2CCCN(Cc3ccccc3F)C2)c1`, the “inhibition” value is 25.4% (inactive). Regarding `O=C1C2=C(Nc3ccccc3SC2c2ccc(Cl)cc2)c2ccccc21` (stereo unspecified), the “inhibition” value is 29.2% (inactive). Take `O=C1C2=C(Nc3ccccc3SC2c2cccnc2)c2ccccc21` (stereo unspecified): the “inhibition” value was 14% (inactive).
